# Cruzain inh Det – blocks cruzain activity in presence of Triton detergent; purified cruzain, Z-FR-AMC fluorescence, 0.01% Triton; Potency, µM, inactives show max response, negative = inhibition, hits mostly inhibitors; 0.43% of 200,000 active; AID 1478;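 further: plate controls were neutral wells for no effect and buffer without enzyme for full effect; nearly all actives have a fitted effect of over 40% in size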
# Target sequence (P25779 123-467 limits assumed): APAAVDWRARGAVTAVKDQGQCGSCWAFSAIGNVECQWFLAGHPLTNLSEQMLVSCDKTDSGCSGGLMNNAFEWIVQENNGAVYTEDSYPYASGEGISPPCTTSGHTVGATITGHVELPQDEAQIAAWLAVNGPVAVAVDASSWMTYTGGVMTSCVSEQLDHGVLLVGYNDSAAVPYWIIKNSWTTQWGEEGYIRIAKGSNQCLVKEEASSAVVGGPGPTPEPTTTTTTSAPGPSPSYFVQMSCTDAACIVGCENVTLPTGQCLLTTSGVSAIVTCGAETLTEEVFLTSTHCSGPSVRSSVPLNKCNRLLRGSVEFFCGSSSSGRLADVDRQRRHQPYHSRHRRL
#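 Z-FR-AMC hydrolysis (2 uM substrate) by cruzain (1.5 nM) monitored kinetically at ex 360/em 450 nm after 15 min room-temperature compound exposure; 0.01% Triton X-100, pH 5.5, 5 mM DTT.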
# Cruzain inh noDet – blocks cruzain activity in detergent-free assay; P25779; purified cruzain, Z-FR-AMC fluorescence, no detergent; Potency, µM, without a hit: max response, negative = inhibition, usual class: inhibitors; 2.3% of 200,000 active; AID 1476;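 further: plate controls were enzyme without inhibitor for no effect and buffer without enzyme for full effect; nearly all actives have a fitted effect of over 40% in size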
#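 Purified cruzain at 1.5 nM, pre-incubated 15 min with compound at room temperature in 100 mM sodium acetate pH 5.5, 5 mM DTT, 0.00005% Triton X-100. Reaction started with 2 uM Z-FR-AMC; AMC fluorescence increase over 60 s gives rate.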
# Starred values were filed as active, the others as inactive; ? = inconclusive. Shown are actives, neighbours in structure and some others; about 2.5% of the full set was active somewhere. The call rests on the fitted dose curve; in most records, active means well fitted curve in the direction sought with a large enough effect; inconclusive means small, poorly fitted or top-dose-only effect, or another doubt; inactive means no such curve, though single readings can be large; an effect the other way counts as inactive or inconclusive. Potency means the concentration at half of the fitted maximal effect.
SMILES,Cruzain inh Det,Cruzain inh noDet
Cc1ccc(C2C(C#N)=C(N)Oc3n[nH]c(-c4cccs4)c32)cc1 (stereo unspecified),-2%,32µM*
CCn1c2ccccc2c2nnc(SCC(=O)c3ccccc3)nc21,-3%,?
O=C(CS(=O)(=O)c1ccc(Cl)cc1)Nc1nc2ccc(Br)cc2s1,-3%,7.9µM*
COc1ccccc1NC(=O)CN1C(=O)C2(SCC(=O)N2c2ccc(F)c(F)c2)c2ccccc21 (stereo unspecified),-5%,16µM*
Oc1ccc(Nc2nc(NCC3CCCO3)c3ccccc3n2)cc1 (stereo unspecified),-25%,-27%
C#CCO,-6%,6%
CC(C)(C)CC(C)(C)NC(=S)Nc1ccc(S(=O)(=O)N2CCOCC2)cc1,-10%,?
CC(=O)Nc1c(O)n(C)c2ccccc12,3%,-3%
Cc1nn(C(=O)c2ccccc2F)c(C)c1S(=O)(=O)N1CCOCC1,0%,5%
CCCCNC(=O)C1=C(N)C(C(=O)Nc2ccc(C)c(S(=O)(=O)N3CCCCC3)c2)SC1=Nc1ccc(C)cc1C (stereo unspecified),7%,7.9µM*
Cc1c(C(=O)N(C)c2cccc(C(F)(F)F)c2)sc2nc3n(c(=O)c12)CCCCC3,-12%,?
O=c1c(O)c(-c2ccccc2)oc2cc(O)cc(O)c12,-1%,-1%
O=C(NCCc1nc(-c2ccccc2)cs1)c1ccc(Br)cc1,-5%,1%
COC(=O)C1=C(C)NC(=S)NC1c1ccc(-c2cccc(Cl)c2)o1 (stereo unspecified),-7%,25µM*
COc1ccc(N2C(=O)/C(=C/c3ccc([N+](=O)[O-])cc3)C=C2c2ccccc2)cc1,-4%,16µM*
CCc1ccccc1NC(=O)Cc1ccc(-n2c(C)nc3cccnc32)cc1,-21%,-2%
O=C1NN(c2ccccc2)C(=O)/C1=C\c1cccc(OC(=O)c2cccs2)c1,-16%,?
O=C(Nc1ccccc1OCc1cc(=O)n2ccccc2n1)c1cccc(Br)c1,4%,12%
COc1ccc(OC)c(NC(=O)CSc2ncc3c(n2)-c2ccccc2N(C)S3(=O)=O)c1,0%,-18%
CCNc1ncc2nc(C)c(=O)n(Cc3cccc(OC)c3)c2n1,1%,9%
COc1ccc2c(c1)CCc1c(C(=O)Nc3c(C)nn(Cc4ccc(Cl)cc4)c3C)noc1-2,-5%,2%
COc1cc(NC(=O)c2cccs2)c(C(=O)OCC(=O)c2cc(C)n(-c3ccccc3)c2C)cc1OC,-11%,3.2µM*
COc1cccc(Cn2c(=O)n(-c3cccc(Cl)c3)c(=O)c3c4c(sc32)CN(C(C)=O)CC4)c1,-8%,?
Cc1nc(/N=C(\N)NC(=O)c2ccccc2)nc2ccccc12,-11%,3%
COc1ccc(N=C2SC(CC(=O)Nc3ccc(OC)cc3OC)C(=O)N2C)cc1 (stereo unspecified),-4%,?
SMILES,Cruzain inh Det,Cruzain inh noDet
CC(=O)c1c(C)n([O-])c2ccc(C)cc2[n+]1=O,0%,1.6µM*
Nc1c(-c2cccc([N+](=O)[O-])c2)nc2ccccn12,-10%,20µM*
CCOc1ccc(S(=O)(=O)Nc2ccc3c(c2)c2c(n3S(=O)(=O)c3ccc(OCC)cc3)CCCC2=O)cc1,-1%,7.9µM*
c1cc2c3c(c1)ccc1cccc(c13)C2,3%,-4%
COc1ccc(Cl)cc1NC(=O)CSc1nnc2[nH]c(=O)cc(-c3ccccc3)n12,-1%,-4%
COC(=O)c1c(NC(=S)Nc2ccccc2Cl)sc(C)c1C,-3%,13µM*
N[C@@H](CSCc1ccc(I)cc1)C(=O)O,0%,5%
N#Cc1cccc(-c2cncnc2NCc2ccccc2)c1,3%,1%
COc1ccc(C(=O)Nc2cc(Cl)cc(Cl)c2)c(OC)n1,2%,13µM*
CCCNC(=O)COc1ccc(S(=O)(=O)Nc2ccc(C)cc2)cc1,6%,10%
COc1cc(NC(=O)c2cccs2)c(C(=O)OCC(=O)NC(=O)NC(C)(C)C)cc1OC,-14%,?
CCOC(=O)c1c(-c2ccc(C)o2)csc1NC(=S)NC(=O)c1cccs1,-1%,25µM*
CCc1ccc(NC(=O)Cn2cnc3nc4c(cc3c2=O)CCCC4)cc1,1%,-1%
O=C(N/N=C/c1cn(-c2cccs2)nc1-c1ccccc1)c1ccccc1Br,-4%,?
CN(C)CCCNC(=O)C(=O)NCC(c1ccc2c(c1)OCO2)N1CCOCC1 (stereo unspecified),6%,13%

# Screens from PubChem.
